Common to all, as to assay: NCI-60 one-dose screen, 48 h (100 = growth as untreated, 0 = no growth, -100 = all killed)
What all share (details): 10 µM

The test system of test [1] is SK-MEL-2 melanoma.
The test system of test [2] is SN12C renal.
For test [3], the system named is UO-31 renal.
Test [4] deals with TK-10 renal.
Test [5] relates to ACHN renal.
Test [6] deals with MOLT-4 leukemia.
For test [7], the system named is SR leukemia.
Test [8] relates to OVCAR-8 ovarian.
Test [9] deals with OVCAR-5 ovarian.
Test [10] deals with OVCAR-4 ovarian.
The subject of test [11] is SK-OV-3 ovarian.
Test [12] concerns IGROV1 ovarian.
The test system of test [13] is OVCAR-3 ovarian.
Test [14] has as its system HS 578T breast.
Test [15] deals with NCI/ADR-RES ovarian.
For test [16], the system named is A498 renal.
For test [17], the system named is CCRF-CEM leukemia.
Test [18] concerns RPMI-8226 leukemia.
In test [19] the test system is CAKI-1 renal.
The subject of test [20] is EKVX NSCLC.

Compounds without any hit were thinned out: in the full panel of roughly 83,000, 20% have a hit.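 Cell lines were cultured in 96-well plates, exposed to a single compound concentration, and assessed for percent growth 48 hours later.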 A number with no mark means an inactive call. Active and inactive are the calls of the source. How the source made its calls: active means growth percent below 10; inactive means the rest.

`CCn1c(CSc2nc3ccccc3c(=O)n2CCc2ccccc2)n[nH]c1=S`: the growth was 103% in test [1]; 104% in [2]; 76.5% in test [3]; 98% in [4]; 96.8% in [5]; 71% in test [6]. The growth in test [7] was 73.1%; in test [8], 89.7%; in test [9], 91.9%; in test [10], 85.6%; in [11] it was 97.9%; in [12], 93.4%. Also, the growth is 102% in test [13], 91% in test [14] and 73.7% in test [15].

Regarding `S=C1N(c2ccccc2)CN(C2CCCCC2)CN1c1ccccc1`, the growth in test [1] was 106%; in test [2], 103%; in test [3] it was 92.3%; in test [5] it was 97.6%; in test [16], 103%; in [17] it was 80.6%. The growth in test [6] was 125%; in [7] it was 102%; in test [18] it was 103%; in test [8], 75%; in [9], 104%; in test [10], 96.5%. The growth in test [11] is 117%; in [12] it was 95.9%; in [13], 106%; in test [14], 63.2%; in test [15], 103%.

Consider `O=C(Nc1ccc(OCc2nnc(-c3ccc(Cl)cc3)o2)c(F)c1)Nc1ccc(Cl)c(C(F)(F)F)c1`, for which the growth in test [1] is -20.2% (active); in [4], 15.5%; in test [5], 0.519% (active); in test [19], 13.3%; in test [16] it was -23.7% (active); in test [17] it was 4.05% (active). Further, the growth in test [6] was -1.55% (active); in [7] it was -15.4% (active); in test [18] it was -22.2% (active); in [8] it was 11.6%; in test [9], 26.6%; in test [10], 17.2%. Further, the growth was 35.2% in test [11], 0.829% (active) in [13], 14.5% in [14] and 7.99% (active) in [15].

Turning to `CN1CCN(c2cc3c(cc2F)c(=O)c(C(=O)O)cn3-c2ccc(F)cc2)CC1`, the growth in test [20] was 108%; in test [2] it was 97.3%; in test [3] it was 68.7%; in test [4], 103%; in [5], 95.1%; in test [19] it was 94.7%. Moreover, the growth in [16] is 86.8%; in [17], 102%; in test [6], 84.2%; in test [7], 96.4%; in [18], 101%; in test [8] it was 96.8%. The growth is 106% in test [9]; 102% in test [10]; 109% in test [11]; 103% in [12]; 102% in test [13]; 99.6% in test [14]. For the same compound, the growth in [15] was 90.1%.

Consider `Cc1cc(CC(C)CC(C)(C)C)n(O)c(=O)c1` (stereo not given) (tested in a mixture with another compound), for which the growth in test [20] was 24.2%; in test [2], 13.2%; in test [3], 0% (active); in test [4], 75%; in test [5] it was 9.73% (active); in test [19], 34.3%. Also, the growth is 62.4% in [16]; 11.4% in test [17]; -6.44% (active) in test [6]; 2.72% (active) in [7]; 39.8% in test [18]; 20% in test [8]. The growth in [9] is 41.4%; in [10], 22.4%; in test [11] it was 57.6%; in [12], 9.36% (active); in [13], 24.2%; in test [14], 62.8%. Moreover, the growth in test [15] is 0.595% (active).

`COc1ccc(-c2nn(-c3cccc(Cl)c3)cc2-c2c(C#N)c(N)n(N)c(=O)c2C#N)cc1`: the growth in test [1] is 77.4%; in [2], 68.9%; in test [4], 59.8%; in test [5], 87.2%; in [17], 56.8%; in test [8], 73.3%. Further, the growth was 84.4% in test [9]; 89.3% in [10]; 95% in test [11]; 72.4% in test [13]; 58.2% in test [14]; 90.4% in [15].

Regarding `C=C(NC(=O)C(=C)NC(=O)c1csc(C2=NC3c4csc(n4)C4NC(=O)c5csc(n5)C(C(C)(O)C(C)O)NC(=O)C5CSC(=N5)C(=CC)NC(=O)C(C(C)O)NC(=O)c5csc(n5)C3(CC2)NC(=O)C(C)NC(=O)C(=C)NC(=O)C(C)NC(=O)C(C(C)CC)NC2C=Cc3c(C(C)O)cc(nc3C2O)C(=O)OC4C)n1)C(N)=O` (stereo not given), the growth is 72.2% in [20]; 25.6% in [2]; 64.7% in [3]; 27.7% in test [4]; 23.6% in test [5]; 71.4% in [19]. Moreover, the growth is -41.5% (active) in test [16]; -10.1% (active) in test [17]; -36.9% (active) in [6]; -7.28% (active) in [7]; 10.1% in test [18]; 20.4% in test [8]. Besides, the growth in test [9] is 34%; in [10] it was 33.1%; in test [11], 99.8%; in test [12], 64.6%; in test [13], 34%; in test [14] it was 42.5%. The growth in test [15] was 86.3%.

`COc1ccc(-c2nc(-c3nc4ccc(C)cc4[nH]3)cc3c2[nH]c2ccccc23)cc1`: the growth in test [1] was 9.81% (active); in test [2], 28.5%; in test [4] it was 45%; in test [5], 26.8%; in [19], 44.4%; in [16], 68%. The growth is 21.9% in test [6]; 10.2% in test [7]; 16.2% in test [18]; 21.4% in [8]; 83.9% in test [9]; 45.1% in [10]. Moreover, the growth is 107% in test [11], 45.1% in test [13], 66.9% in [14] and 19.4% in [15].

For `Cc1ccc(-c2c3c(N)nc(-c4cccnc4)nc3nc3c2c(C)nn3-c2ccccc2)cc1`, the growth in test [1] was 61.6%; in [2], 82.8%; in test [4], 94.6%; in test [5], 40%; in test [19], 83.6%; in test [16], 74.8%. Besides, the growth in [6] is 93.6%; in [7], 82.5%; in test [18] it was 81.2%; in test [8], 82%; in test [9], 90.8%; in test [10], 50.8%. The growth in [11] was 66.2%; in test [12] it was 103%; in test [13], 104%; in test [14], 72%; in [15], 90.3%.

Values taken from PubChem BioAssay (NCI).
